HT1080-NT tox: kills 2HG-producing HT-1080-NT fibrosarcoma cells; HT-1080-NT fibrosarcoma viability, CellTiter-Glo ATP luminescence, 48 h; Potency, µM (highest dose often 46.1 µM), actives largely listed as cytotoxic; hit rate 1.6% among 360,000; AID 686970;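 also: NT is the 2HG producing partner of a matched IDH1 knockdown line; nearly all actives have a fitted effect of over 55% in size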
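Read-out is CellTiter-Glo luminescence after 10 minutes at room temperature, following 48 hours' compound treatment of HT-1080-NT cells (750 cells/well, RPMI, 5% FBS, 37 degrees C).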
KB-3-1 tox: kills parental KB-3-1 adenocarcinoma cells | KB-3-1 viability, CellTiter-Glo ATP luminescence, 72 h | AID 1347075 | Potency, µM (series often up to 46.1 µM), usual class: cytotoxic | hit rate 1.4% among 400,000; also: nearly all actives have a fitted effect of over 60% in size
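Cells are dispensed, compounds pinned in, plates held at 37 °C for 72 h, then CellTiter-Glo is added and luminescence read after 10 minutes. Cell line: parental KB-3-1 in phenol-red-free DMEM, 10% FBS.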
TDP1 cell CPT: growth inhibition of DT40 Tdp1-/-;hTDP1 cells with camptothecin (screen for TDP1 inhibitors); chicken DT40 Tdp1-/-;hTDP1 cells + 20 nM CPT, ATP luminescence, 48 h; Potency, µM (highest dose often 46.2 µM), hits mostly inhibitors; hit rate 12% among 420,000; AID 686979; also: nearly all actives have a fitted effect of over 55% in size
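Cell growth measured by CellTiter-Glo luminescence after a minimum 48 h, 37 C compound exposure with 20 nM CPT in Tdp1-knockout DT40 cells stably expressing hTDP1, seeded 400/well; qHTS titration format.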
HT1080 IDH1KD tx: HT-1080 IDH1 knockdown cell toxicity (counter line) | HT-1080 IDH1 knockdown viability, ATP luminescence, 48 h | Potency, µM (top dose mostly 46.1 µM), most hits filed as cytotoxic | hit rate 2% among 360,000
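IDH1KD HT-1080 cells, 750/well, RPMI + 5% FBS; compound pinned after 2 h settling; 48 h, 37 °C; CellTiter-Glo luminescence; % activity normalised to DMSO and no-cell wells; curves fitted, classed by r2 and efficacy.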
TDP1 cell noCPT: qHTS for Inhibitors of human tyrosyl-DNA phosphodiesterase 1 (TDP1): qHTS in cells in absence of CPT; DT40 Tdp1-/- hTDP1 cells, no CPT, ATP luminescence, 48 h; hit rate 15% among 420,000; Potency, µM (series often up to 46.2 µM), hits mostly inhibitors; also: nearly all actives have a fitted effect of over 55% in size
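Camptothecin absent (DMSO only). Human TDP1-complemented DT40 knockout cells, 400 cells/well, 37 °C for minimum 48 hr; ATP measured via CellTiter-Glo, 30 min dark incubation, luminescence.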
KB-V1 MDR tox: kills drug-selected multidrug resistant KB-V1 cells; KB-V1 MDR cells viability, CellTiter-Glo, 72 h; Potency, µM (top dose mostly 46.1 µM), most hits filed as cytotoxic; hit rate 3.4% among 400,000; AID 1347076; also: nearly all actives have a fitted effect of over 60% in size
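Readout: CellTiter-Glo luminescence, 10 min after addition. Cells: KB-V1 MDR subline, 72 h at 37 degrees C with compound. Analysis: corrected, normalized data fitted to concentration-effect curves.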
Of the large screens only hits and unclear results are named; the others gave an inactive call. An excerpt weighted towards active compounds, which were near 19% of everything screened. Calls follow the shape of the dose curve; as a rule, active = well fitted curve in the direction sought with a large enough effect; inconclusive = small, poorly fitted or top-dose-only effect, or another doubt; inactive = no such curve, though single readings can be large; an effect the other way counts as inactive or inconclusive.

CC1CC2CCCC(O)=C2C(=O)O1 (stereo not drawn)	none
CCC(C)c1ccc(S(=O)(=O)N2CCN(CC(O)CN3CCOCC3)CC2)cc1 (stereo not drawn)	KB-V1 MDR tox 5.8µM
Fc1cccc(Cc2noc(CN3CCSCC3)n2)c1	none
Cc1ccc(OCC(=O)N2N=C(c3cccnc3)CC2(O)C(F)(F)F)cc1C (stereo not drawn)	TDP1 cell CPT 16.4µM, TDP1 cell noCPT inconclusive
CC(=O)c1ccc(N2CCN(C(=O)Nc3cccc(F)c3)CC2)cc1	TDP1 cell CPT 20.6µM, TDP1 cell noCPT inconclusive
C/C(=N\NC(=O)c1ccccc1F)c1cccc(NC(=O)c2ccc(C)cc2)c1	TDP1 cell CPT inconclusive, TDP1 cell noCPT 16µM (no result: KB-3-1 tox, KB-V1 MDR tox)
CCOC(=O)N1N=C(c2ccc(OC)cc2)CC1(O)C(F)(F)F (stereo not drawn)	none
COCCCN1C(=O)c2ccccc2CC1(C)C(=O)NC1CCCCC1 (stereo not drawn)	none (no result: HT1080-NT tox, KB-3-1 tox, HT1080 IDH1KD tx, KB-V1 MDR tox)
CN1CCCC(n2nc(Cc3ccc(Cl)cc3)c3ccccc3c2=O)CC1 (stereo not drawn)	HT1080-NT tox 5.2µM, KB-3-1 tox 6.5µM, TDP1 cell CPT 13µM, HT1080 IDH1KD tx 4.1µM, TDP1 cell noCPT 21µM, KB-V1 MDR tox inconclusive
Cc1nn(CCOc2cccc(Cl)c2)c(C)c1[N+](=O)[O-]	none
COc1cccc(-n2c(-c3ccc(Cl)cc3)cc3c2CC(C)(C)CC3=O)c1	TDP1 cell CPT inconclusive, TDP1 cell noCPT inconclusive (no result: HT1080-NT tox, HT1080 IDH1KD tx)
COC(=O)c1ccc(CNC(=O)c2ccc(S(=O)(=O)N(C)c3ccccc3OC)cc2)cc1	TDP1 cell CPT inconclusive, TDP1 cell noCPT inconclusive
CC(=O)Nc1cc(-c2ccccc2N(C)C)cn2c(-c3ccc(S(C)(=O)=O)cc3)cnc12	TDP1 cell CPT inconclusive, TDP1 cell noCPT 18.4µM
CN1CCN(C(=S)c2cn(Cc3ccc(Br)cc3)c3ccccc23)CC1	HT1080-NT tox inconclusive, TDP1 cell CPT 21µM, HT1080 IDH1KD tx inconclusive, TDP1 cell noCPT inconclusive
CCN(Cc1ccccc1)S(=O)(=O)c1cc(Br)cc2c1N(C(=O)C1CC1)CC2	TDP1 cell CPT 10.3µM, TDP1 cell noCPT 8.2µM (no result: HT1080-NT tox, HT1080 IDH1KD tx)
C/C(=N\NC(=O)c1ccc(F)cc1)c1cccc(NC(=O)c2cccc(F)c2)c1	TDP1 cell CPT inconclusive, TDP1 cell noCPT inconclusive
CC(C)Cc1nc2oc3c(NCC(C)O)ncnc3c2c2c1CCCC2 (stereo not drawn)	TDP1 cell CPT inconclusive, TDP1 cell noCPT 14.6µM
CC(=O)N(C(C)=O)c1ccc2c(c1)OCCO2	none
COCCCn1c(SCC(=O)Nc2ccc(NC(C)=O)cc2)nc2sc3c(c2c1=O)CCC3	TDP1 cell noCPT inconclusive
CCN(Cc1ccccc1)S(=O)(=O)c1ccc(C(=O)N(CCCN(C)C)c2nc3c(F)cccc3s2)cc1	TDP1 cell CPT inconclusive, TDP1 cell noCPT inconclusive
C=CC[C@@H](Cc1ccc(F)cc1)C(=O)OC[C@H]1CCCN1C(=O)[C@H](CC=C)CC(=O)NCCO	TDP1 cell CPT inconclusive, TDP1 cell noCPT inconclusive
O=C(Nc1ccc(Cl)cc1F)c1cc(S(=O)(=O)NCc2ccc3c(c2)OCO3)ccc1F	TDP1 cell CPT inconclusive (no result: HT1080-NT tox, KB-3-1 tox, HT1080 IDH1KD tx, KB-V1 MDR tox)
CCCCN(CC)S(=O)(=O)c1ccc(C(=O)N(CCCN(C)C)c2nc3cc(C)cc(C)c3s2)cc1	HT1080-NT tox 20.6µM, KB-3-1 tox inconclusive, TDP1 cell CPT inconclusive, HT1080 IDH1KD tx inconclusive, TDP1 cell noCPT 23.1µM, KB-V1 MDR tox 25.9µM
CCOc1ccc(NCc2cccn2-c2nnc(N3CCC(C(=O)NCCc4ccc(OCC)c(OCC)c4)CC3)s2)cc1	TDP1 cell CPT 15µM, TDP1 cell noCPT 8.2µM (no result: HT1080-NT tox, KB-3-1 tox, HT1080 IDH1KD tx, KB-V1 MDR tox)
COCc1c(C#N)c(NCc2cc(OC)c(OC)c(OC)c2)nc(C)c1[N+](=O)[O-]	KB-3-1 tox inconclusive, TDP1 cell CPT 18.4µM, TDP1 cell noCPT 20.6µM, KB-V1 MDR tox 5.17µM
Oc1ccc(-c2csc(-c3cccnc3)n2)cc1O	HT1080-NT tox inconclusive, KB-3-1 tox inconclusive, TDP1 cell CPT 18µM, TDP1 cell noCPT 23µM, KB-V1 MDR tox inconclusive
